p53null 32C kill – p53 null cell cytotoxicity, permissive temperature; actives 0.62% (n = 55,000); Potency, µM (doses to about 46.1 µM), most hits filed as cytotoxic; H1299-neo p53 null cells, ATP luminescence, 24 h, 32C; note: nearly all actives have a fitted effect of over 55% in size
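We seeded p53-null H1299-neo cells, incubated them overnight at 37C, and added compounds across a range up to 46 uM. After 24 hours at 32C, ATP reagent was applied for 20 min at room temperature and luminescence recorded.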
p53null 39C kill – selectivity test: cytotoxicity in p53 null cells, nonpermissive temperature; H1299 p53-null (neo) cells, 39C, ATPlite viability, 24 h; Potency, µM (top dose mostly 46.1 µM), hits mostly cytotoxic; actives 0.97% (n = 55,000); AID 904; note: nearly all actives have a fitted effect of over 50% in size
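Concentration-response (up to 46 uM) was run for 24 h at the nonpermissive 39C on H1299-p53A138V or H1299-neo cells. ATP content was measured with ATPlite luminescence. AC50 values were Hill-modeled after normalizing between DMSO and 100 uM tamoxifen killing.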
mTORC1 inh – mTORC1 pathway inhibition measured by phospho-rpS6. Tsc2-/- p53-/- MEF, phospho-rpS6 immunofluorescence/PI, 24 h. Potency, µM (series often up to 38.3 µM), actives largely listed as inhibitors. actives 0.78% (n = 44,000); note: nearly all actives have a fitted effect of over 50% in size
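Compounds act on Tsc2-/-, p53-/- fibroblasts carrying an empty vector for 24 h before fixation and dual staining for phospho-S6 and DNA (propidium iodide). Values are percentages of cells above a rapamycin-defined pS6/PI threshold.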
PMP22 txn – modulates PMP22 transcription in S16 Schwann cells | S16 Pmp22-F2sN Schwann cells, FLuc/NLuc coincidence luminescence, 24 h | Potency, µM (doses to about 57.5 µM), hits mostly inhibitors | actives 2% (n = 43,000); active = clear falling dose curves in both reporters; inconclusive = both reporters move, but less clearly or upward; inactive = either reporter flat; the % is the NLuc reporter signal
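S16 Schwann cells carrying FLuc/NLuc coincidence reporter in the Pmp22 3' UTR treated with compound 24 h at 37C; FLuc then NLuc luminescence read sequentially by dual-luciferase reagents.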
S16 F2sN tox – toxic to S16 Pmp22-F2sN Schwann cells; actives 0.48% (n = 43,000); Potency, µM (highest dose often 57.5 µM), usual class: cytotoxic; S16 Pmp22-F2sN Schwann cells viability, CellTiter-Glo, 24 h; AID 1508642; note: nearly all actives have a fitted effect of over 65% in size
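Used to flag compounds lowering reporter output through toxicity, this quantitative HTS measures ATP-based CellTiter-Glo luminescence in S16 Pmp22-F2sN Schwann cells after 24 h compound exposure at 37C.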
SKOV3 invasion – ovarian cancer metastasis inhibition, 3D TME model; SKOV3ip1-GFP adhesion/invasion on 3D omental model, fluorescence; Potency, µM (highest dose often 45.8 µM), most hits filed as inhibitors; actives 0.1% (n = 46,000); note: nearly all actives have a fitted effect of over 65% in size
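Adhesion/invasion was scored as fixed GFP-labeled SKOV3ip1 cell counts (488/509 nm), normalized to DMSO and tomatine controls. Cancer cells in serum-free medium, with four compound doses (0.36-46 umol/L), sat 2 hr at RT then 16 hr at 37 C on a 48 hr fibroblast/mesothelial/ECM culture.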
Numbers stand for hits. Only some compounds are listed: those with a hit (about 3% of all), similar ones and a draw of the others. Unless noted, calls come from the whole dose curve; as a rule, active = well fitted curve in the direction sought with a large enough effect; inconclusive = small, poorly fitted or top-dose-only effect, or another doubt; inactive = no such curve, though single readings can be large; an effect the other way counts as inactive or inconclusive.

What do the screens show for `CCN(CC)CCNC(=O)c1ccc2c(=O)n3nc(Nc4cccc(Cl)c4C)sc3nc2c1`?
p53null 32C kill: inconclusive; p53null 39C kill: 20µM; mTORC1 inh: inactive; PMP22 txn: inconclusive; S16 F2sN tox: inconclusive; SKOV3 invasion: inconclusive

Results for N#C/C(=C/c1ccc(Cl)cc1Cl)c1nc2ccccc2c(=O)[nH]1 ?
p53null 32C kill: inactive; p53null 39C kill: inactive; mTORC1 inh: inactive; PMP22 txn: inactive; S16 F2sN tox: inactive; SKOV3 invasion: inactive

How did COc1ccc(NC(=O)CSc2nc(-c3cccs3)cc(C(F)(F)F)n2)cc1Cl do in these assays?
p53null 32C kill: inactive; p53null 39C kill: inactive; mTORC1 inh: inactive; PMP22 txn: inconclusive; S16 F2sN tox: inactive; SKOV3 invasion: inactive

Results for Cc1ccccc1CCNC(=O)c1ccc2c(c1)nc1n2CCOC1 ?
p53null 32C kill: 7.94µM; p53null 39C kill: 3.16µM; mTORC1 inh: inactive; PMP22 txn: inactive; S16 F2sN tox: inactive; SKOV3 invasion: inactive

Results for CC(C)(C)C(=O)OCOP(=O)(COCCn1cnc2c(N)ncnc21)OCOC(=O)C(C)(C)C ?
SKOV3 invasion: inactive

Results for CC1CCN(c2ccc(-c3cccc(NS(=O)(=O)c4cccs4)c3)nn2)CC1 ?
p53null 32C kill: 7.94µM; p53null 39C kill: 10µM; mTORC1 inh: inactive; SKOV3 invasion: inactive

How did OC[C@H]1O[C@@H](n2cnc3c2NC=NC[C@@H]3O)C[C@H]1O do in these assays?
SKOV3 invasion: inactive

Results for Cc1ccc(-n2ncc3c(N4CCCCCC4)ncnc32)cc1 ?
p53null 32C kill: 3.2µM; p53null 39C kill: inactive; mTORC1 inh: inactive; PMP22 txn: inconclusive; S16 F2sN tox: inactive; SKOV3 invasion: inactive

Results for N#CNC(=NCCCCCCOc1ccc(Cl)cc1)Nc1ccncc1 ?
SKOV3 invasion: inactive

How did O=C(CO)N1CCC(c2[nH]nc(-c3ccc(Cl)cc3)c2-c2ccncn2)CC1 do in these assays?
SKOV3 invasion: inactive

How did COc1cc(N2CCN(C)CC2)ccc1Nc1nc(N)c(C(=O)c2c(Cl)cccc2Cl)s1 do in these assays?
SKOV3 invasion: inactive

What do the screens show for `CCOc1ccc(-c2nc3ccccc3c(=O)o2)cc1`?
p53null 32C kill: 4µM; p53null 39C kill: 6.3µM; mTORC1 inh: inactive; PMP22 txn: inactive; S16 F2sN tox: inactive; SKOV3 invasion: inactive

What do the screens show for `COc1ccccc1NC(=O)c1oc2ccccc2c1NC(=O)c1c(F)cccc1F`?
p53null 32C kill: inactive; p53null 39C kill: inactive; mTORC1 inh: inactive; PMP22 txn: inactive; S16 F2sN tox: inactive; SKOV3 invasion: inactive

What do the screens show for `COc1ccc(CCNC(=O)CCCn2c(=O)c3ccccc3n(CC(=O)Nc3cc(Cl)ccc3C)c2=O)cc1OC`?
p53null 32C kill: inconclusive; p53null 39C kill: 13µM; mTORC1 inh: inconclusive; PMP22 txn: inconclusive; S16 F2sN tox: inactive; SKOV3 invasion: inactive

What do the screens show for `C#Cc1cccc(Nc2ncnc3cc(OC)c(OCCCCCCC(=O)NO)cc23)c1`?
SKOV3 invasion: inactive

Results for COc1ccc(S(=O)(=O)Nc2cccc(-c3ccc(N4CCC(C)CC4)nn3)c2)cc1OC ?
p53null 32C kill: 3.16µM; p53null 39C kill: 7.94µM; mTORC1 inh: inactive; SKOV3 invasion: inactive

How did CCN(Cc1ccccc1)Cc1c(O)ccc2oc(C)c(C(=O)Nc3ccc(C)cc3C)c12 do in these assays?
p53null 32C kill: inactive; p53null 39C kill: inactive; mTORC1 inh: inconclusive; PMP22 txn: inconclusive; S16 F2sN tox: inconclusive; SKOV3 invasion: inactive

Results for COc1ccc2c(Sc3ccc(C)cc3)c(C(=O)NCCc3ccccc3)[nH]c2c1 ?
p53null 32C kill: inactive; p53null 39C kill: inactive; mTORC1 inh: inactive; PMP22 txn: inconclusive; S16 F2sN tox: inactive; SKOV3 invasion: inconclusive

Results for CCc1ccccc1N1CC(c2nc3ccccc3n2CCOc2ccc(Cl)c(C)c2)CC1=O (stereo unspecified) ?
p53null 32C kill: inactive; p53null 39C kill: 17.8µM; mTORC1 inh: inactive; PMP22 txn: inconclusive; S16 F2sN tox: inconclusive; SKOV3 invasion: inactive

How did CC1CCN(c2ccc(-c3cccc(NS(=O)(=O)c4ccc(Cl)s4)c3)nn2)CC1 do in these assays?
p53null 32C kill: 6.31µM; p53null 39C kill: 10µM; mTORC1 inh: inactive; SKOV3 invasion: inactive

Results for CCCCN1C(=O)C(O)(CC(=O)c2ccc(CC)cc2)c2cc(Br)ccc21 (stereo unspecified) ?
p53null 32C kill: inactive; p53null 39C kill: inconclusive; mTORC1 inh: 16µM; PMP22 txn: inconclusive; S16 F2sN tox: inconclusive; SKOV3 invasion: inactive

What do the screens show for `Cc1ccc(-c2cc(C(=O)N3CCN(c4ccccc4)CC3)c3ccccc3n2)cc1C`?
p53null 32C kill: 13µM; p53null 39C kill: inconclusive; mTORC1 inh: inconclusive; PMP22 txn: inconclusive; S16 F2sN tox: inactive; SKOV3 invasion: inactive

Results for CC1CCn2c(nc3cc(C(=O)NCCc4ccccc4)ccc32)C1 (stereo unspecified) ?
p53null 32C kill: 12.6µM; p53null 39C kill: 25.1µM; mTORC1 inh: inactive; PMP22 txn: inactive; S16 F2sN tox: inactive; SKOV3 invasion: inactive

How did CCc1ccc(C(=O)CC2(O)C(=O)N(Cc3ccc(C)cc3)c3ccccc32)cc1 (stereo unspecified) do in these assays?
p53null 32C kill: inactive; p53null 39C kill: inconclusive; mTORC1 inh: 12µM; PMP22 txn: inconclusive; S16 F2sN tox: inactive; SKOV3 invasion: inactive

How did CCCCN1C(=O)C(O)(CC(=O)c2ccc(C(C)(C)C)cc2)c2ccccc21 (stereo unspecified) do in these assays?
p53null 32C kill: inactive; p53null 39C kill: 20µM; mTORC1 inh: inconclusive; PMP22 txn: inconclusive; S16 F2sN tox: inconclusive; SKOV3 invasion: inactive

How did CCC(=O)Oc1ccc(/C=C(\C#N)c2nc3ccccc3[nH]2)cc1OC do in these assays?
p53null 32C kill: inactive; p53null 39C kill: inconclusive; mTORC1 inh: inactive; PMP22 txn: inconclusive; S16 F2sN tox: inactive; SKOV3 invasion: inactive

How did Cc1nnc(N2CCC(C(=O)N3CCCCC3)CC2)c2nn(-c3ccccc3)c(C)c12 do in these assays?
p53null 32C kill: inactive; p53null 39C kill: inactive; mTORC1 inh: inactive; PMP22 txn: inactive; S16 F2sN tox: inactive; SKOV3 invasion: inactive

Results for COc1ccc(OC)c(NC(=O)c2nnn(CC(=O)Nc3ccc(C(C)C)cc3)c2N)c1 ?
p53null 32C kill: inactive; p53null 39C kill: inconclusive; mTORC1 inh: 16µM; PMP22 txn: inactive; S16 F2sN tox: inactive; SKOV3 invasion: inactive

What do the screens show for `COc1cc2cc(CNc3ccc(C)cc3)c(=O)n(CC(=O)Nc3ccc(F)cc3F)c2cc1OC`?
p53null 32C kill: inactive; p53null 39C kill: inactive; mTORC1 inh: 5.2µM; PMP22 txn: inactive; S16 F2sN tox: inactive; SKOV3 invasion: inactive

Results for CC(=O)c1ccc(S(=O)(=O)Nc2ccc(-c3ccc(N4CCCCC4)nn3)cc2)cc1 ?
p53null 32C kill: inconclusive; p53null 39C kill: 15.8µM; mTORC1 inh: inactive; SKOV3 invasion: inactive

How did Cc1ccc(Nc2nc3nonc3nc2Nc2cccc(C(F)(F)F)c2)cc1Cl do in these assays?
p53null 32C kill: inactive; p53null 39C kill: inconclusive; mTORC1 inh: inconclusive; PMP22 txn: 7.61µM; S16 F2sN tox: 11.2µM; SKOV3 invasion: inactive

Results for COc1ccnc2[nH]cc(C(=O)C(=O)N3CCN(C(=O)c4ccccc4)C[C@@H]3C)c12 ?
SKOV3 invasion: inactive

High-throughput results deposited in PubChem BioAssay by National Center for Advancing Translational Sciences (NCATS).
